Structures are written as SMILES. The panel holds about 83,000 compounds, 20% with a hit somewhere; the sample as a whole holds those more often.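 Interpretation: 100, growth as untreated; towards 0, rising growth inhibition; 0, no net growth; 0 to -100, cell death. Compounds scoring below 10 were considered active.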 The source made the active and inactive calls.

In this experiment the test system is MDA-MB-468 breast. Kind of experiment: NCI-60 one-dose screen, 48 h (100 = growth as untreated, 0 = no growth, -100 = all killed). The settings on record: 10 µM unless noted.
Regarding `CCN1CCN(c2nc(C)cc(NCc3cc(Nc4ccnc5cc(Cl)ccc45)ccc3F)n2)CC1`, the growth was -23.1% (active).

Take `O=C1Nc2ccc(Cl)cc2/C1=N/c1nc(-c2ccc(Cl)cc2)cs1`: the growth was -18% (active).

Consider `C/C(=C(/c1ccccc1)c1ccc(OCC(O)CNCCN2CCOCC2)cc1)c1ccccc1` (stereo not drawn), for which the growth is 53.1% (inactive).

With `COc1cccc2c(=O)c3c(sc12)c(N1CCNCC1)nc1ccccc13`, the growth is 50.2% (inactive).

For the molecule `COc1cc2c(cc1-c1c(C)noc1C)ncc1nc(C3CCOCC3)n([C@@H](C)COC(F)F)c12`, the growth is 47.5% (inactive).

On to `CNCc1cccc2c1OCCCCCCC(C)(O)CC(C)(C)S(=O)(=O)c1ccc(cc1)-c1cnc(N)c(n1)C(=O)N2` (stereo not drawn), for which the growth was -54.1% (active).

With `Cc1ccc(O)c(NC(=O)c2cccc(Nc3ccnc(C(F)(F)F)c3)c2)c1`, the growth was 46% (inactive).

For `C[C@]12CCC3c4ccc(O)cc4C[C@@H](CCCCCCCCCS(=O)CCCC(F)(F)C(F)(F)F)C3C1CC[C@@H]2O` (stereo partly drawn), the growth is 88% (inactive).

For `O=C(O)c1cn(C2CC2)c2cc(N3CCN(C(=O)CN4C(=O)CSC4=O)CC3)c(F)cc2c1=O`, the growth was 96.4% (inactive).

For the molecule `CC(C)(C)[Si](C)(C)OCC1OC(n2cnc3c(N)ncnc32)CC1OS(C)(=O)=O` (stereo not drawn), the growth is 99.7% (inactive).

Consider `Cn1nc(C(C)(C)C)cc1NC(=O)Cc1ccc(/C=C2\C(=O)Nc3ccccc32)cc1`, for which the growth is 20% (inactive).

As to `COc1cc(C(=O)c2ccccc2C(=O)O)c(OC)c2c1CCCC2`, the growth is 94.7% (inactive).

Turning to `O=C1CN(CCN2CC(=O)N(Cc3ccccc3)C(=O)C2)CC(=O)N1Cc1ccccc1`, the growth was 107% (inactive).
